A selection: hits, their analogues and other compounds. The true share with any hit is near 7.3%.
VP16 counter = VP16 counterscreen qHTS for inhibitors of ROR gamma transcriptional activity; 310,000 tested, 3.5% active; Potency, µM (titrated, usually from 53.6 µM), actives largely listed as inhibitors; Drosophila S2 Gal4-VP16 UAS-luciferase, luminescence, 20 h;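 also: Gal4-VP16 expression switched on by copper sulfate through the metallothionein promoter; nearly all actives have a fitted effect of over 50% in size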
RORg inh = qHTS for inhibitors of ROR gamma transcriptional activity; Nuclear receptor ROR-gamma (Mus musculus), P51450; Drosophila S2 Gal4-RORgamma UAS-luciferase reporter, 20 h; Potency, µM (doses to about 53.6 µM), usual class: inhibitors; 310,000 tested, 5.4% active; also: nearly all actives have a fitted effect of over 60% in size
Target sequence (P51450 whole entry, looked up, the tested form may be a part): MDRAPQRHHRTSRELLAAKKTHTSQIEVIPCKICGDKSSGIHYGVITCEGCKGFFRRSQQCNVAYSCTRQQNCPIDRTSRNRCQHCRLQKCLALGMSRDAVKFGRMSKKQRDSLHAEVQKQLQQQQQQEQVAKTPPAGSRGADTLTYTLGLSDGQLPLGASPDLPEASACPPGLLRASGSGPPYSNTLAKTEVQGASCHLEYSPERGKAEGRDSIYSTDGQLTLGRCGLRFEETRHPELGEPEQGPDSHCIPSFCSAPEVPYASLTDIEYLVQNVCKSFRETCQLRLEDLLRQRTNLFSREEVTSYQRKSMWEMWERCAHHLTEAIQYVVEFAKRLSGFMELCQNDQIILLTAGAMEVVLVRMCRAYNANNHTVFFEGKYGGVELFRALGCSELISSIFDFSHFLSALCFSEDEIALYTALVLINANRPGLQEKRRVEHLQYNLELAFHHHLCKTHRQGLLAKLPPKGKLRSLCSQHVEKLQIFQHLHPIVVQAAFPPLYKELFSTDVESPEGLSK
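Stable Schneider cell line, Gal4 DNA-binding domain fused to ROR gamma, UAS-luciferase. Cmpd 1 hr RT → CuSO4 700 uM final → 20 hr RT → luciferase reagent 10 min → luminescence.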
Tau fluor counter = Counterscreen qHTS for Inhibitors of Tau Fibril Formation, Fluorescence Polarization; tau K18 P301L Alexa594 fluorescence, heparin fibrillization; Potency, µM (highest dose often 57.7 µM); 280,000 tested, 0.93% active; AID 1463, 2008; also: nearly all actives have a fitted effect of over 55% in size
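Human K18 P301L tau (15 uM unlabeled plus 0.24 uM Alexa 594-labeled, final) in 100 mM sodium acetate pH 7 was mixed with compound and 20 uM heparin and incubated 6 hr at 37 C.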
Tau ThT inhib = qHTS for Inhibitors of Tau Fibril Formation, Thioflavin T Binding. 270,000 tested, 2.1% active. Microtubule-associated protein tau (Homo sapiens), P10636. recombinant tau K18 P301L, heparin-induced fibrillization, ThT fluorescence. Potency, µM (highest dose often 57.4 µM), hits mostly inhibitors. AID 1460, 2008; also: nearly all actives have a fitted effect of over 55% in size
Target sequence (P10636 561-689 P618L limits assumed): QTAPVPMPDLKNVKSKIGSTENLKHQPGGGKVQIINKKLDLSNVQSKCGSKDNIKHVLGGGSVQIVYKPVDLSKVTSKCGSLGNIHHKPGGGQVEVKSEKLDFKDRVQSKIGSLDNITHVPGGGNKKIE
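Fibril formation assay: tau K18 P301L at 15 uM with trace Alexa 594 label, heparin inducer 20 uM, pH 7 sodium acetate buffer, 37 C for 6 hr; endpoint ThT signal.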
Tau fibril FP = qHTS for Inhibitors of Tau Fibril Formation, Fluorescence Polarization | Microtubule-associated protein tau (Homo sapiens), P10636 | K18 P301L tau heparin fibrillization, Alexa594 FP, 6 h | Potency, µM (doses to about 57.7 µM), most hits filed as inhibitors | AID 1468, 2008 | 280,000 tested, 0.39% active; also: nearly all actives have a fitted effect of over 55% in size
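Read-out: fluorescence polarization of Alexa 594-labeled tau (0.24 uM), 555 nm excitation, 632 nm emission. Mixtures held 15 uM unlabeled K18 P301L, compound and 20 uM heparin, pH 7 acetate buffer, incubated 6 hr at 37 C.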
Large screens that a line does not name were inactive; ! = not confirmed by another sample; [ ] = another dose, or the depositor's remark. Calls follow the shape of the dose curve; as a rule, active = well fitted curve in the direction sought with a large enough effect; inconclusive = small, poorly fitted or top-dose-only effect, or another doubt; inactive = no such curve, though single readings can be large; an effect the other way counts as inactive or inconclusive.

COc1ccc2c(c1)OC1(O)COc3cc(OC)c(OC)cc3C1=C2 (centres undefined)	Tau fluor counter inconclusive, Tau ThT inhib 5.62µM, Tau fibril FP inconclusive
CCn1c(C)nc2cc(-c3nnc(-c4c(-c5ccccc5)noc4C)o3)ccc21	VP16 counter 5µM, RORg inh inconclusive
CCOc1ccc(OCc2ccc(C(=O)N/N=C(\C)c3ccccn3)cc2)cc1	RORg inh 0.11µM, Tau ThT inhib inconclusive
O=c1c(-c2cccs2)nc2cnc(N3CCNCC3)nc2n1Cc1cccs1	VP16 counter 8.9µM, RORg inh 18µM (no result: Tau fluor counter, Tau ThT inhib, Tau fibril FP)
Cc1ccc(C)c(-n2c(-c3csc(C)c3C)n[nH]c2=S)c1	VP16 counter 5µM, RORg inh inconclusive
CCN(CC)S(=O)(=O)c1ccc(C(=O)Nc2nnc(COC)o2)cc1	VP16 counter 15.8µM, RORg inh 3.55µM
CCOC(=O)c1ccccc1NC(=O)c1sc2nc3n(c(=O)c2c1C)CCCC3	Tau ThT inhib inconclusive (no result: VP16 counter, RORg inh)
O=C1OC(c2ccc(F)cc2)=C/C1=C\c1ccc([N+](=O)[O-])o1	VP16 counter inconclusive, Tau fluor counter inconclusive, Tau ThT inhib 15.8µM, Tau fibril FP inconclusive
CCNC(=S)NNc1nc(N2CCOCC2)nc(N2CCOCC2)n1	none
Cc1nc(NCCc2ccc(S(N)(=O)=O)cc2)c2c(C)c(C)sc2n1	VP16 counter 10µM, RORg inh 10µM
COc1ccccc1Sc1nc(-c2ccccc2)ncc1OC	Tau fluor counter inconclusive, Tau fibril FP inconclusive
N#CCCn1cc(/C=N/NC(N)=S)c(-c2ccc(-c3ccccc3)cc2)n1	VP16 counter 3.16µM, RORg inh 1.12µM, Tau fluor counter inconclusive
C=CCN1C(=O)C2(NNc3ccccc3O2)c2ccccc21 (centres undefined)	Tau fluor counter 13µM[quencher], Tau ThT inhib 7.1µM
Cc1nc2ccc(-c3nc4ccccc4o3)cc2[nH]1	VP16 counter inconclusive, RORg inh inconclusive
CC1=NN(C(=O)COc2ccccc2)C(O)(c2cccnc2)C1 (centres undefined)	none
CCCCOc1ccccc1CC1C(=O)Nc2ccc(Br)cc21 (centres undefined)	Tau fluor counter inconclusive, Tau ThT inhib inconclusive (no result: VP16 counter, RORg inh)
Cn1cccc1C(=O)N1CCC2(CC1)CCN(c1ccncc1)CC2	none (no result: Tau fluor counter, Tau ThT inhib, Tau fibril FP)
N#Cc1ccc(-c2csc(NC3=NCCCCC3)n2)cc1	VP16 counter inconclusive, RORg inh inconclusive
C/C(=N\NC(=S)NCCc1ccccc1)c1ccc(Cl)cc1	VP16 counter 3.16µM, RORg inh 3.55µM
COc1ccc(Br)cc1C1NC(=O)c2c(sc3c2CCN(C)C3)N1 (centres undefined)	none
C=CCN1C(=O)C2(NC(=O)c3ccccc3N2)c2ccccc21 (centres undefined)	none
Cn1nc(-c2ccc(OCC(=O)Nc3cccnc3)cc2)c2ccccc2c1=O	VP16 counter 16µM, RORg inh 1.8µM
Cc1c(C(=O)N(C)C2CC(C)(C)NC(C)(C)C2)oc2c(F)cccc12	RORg inh inconclusive (no result: Tau fluor counter, Tau ThT inhib, Tau fibril FP)
CSc1nnc(-c2cc3c(s2)-c2ccccc2CC3)o1	RORg inh 1.3µM, Tau ThT inhib inconclusive
Cc1ccc(/C=N/c2sc3c(c2C#N)CCCCC3)o1	VP16 counter inconclusive, Tau ThT inhib inconclusive
COc1cccc(-c2oc3ccc(C)cc3c(=O)c2O)c1	Tau ThT inhib inconclusive (no result: VP16 counter, RORg inh)
COC(=O)c1sccc1NC(=O)Nc1ccc(F)cc1	RORg inh inconclusive (no result: Tau fluor counter, Tau ThT inhib, Tau fibril FP)
Cc1ccc(-c2nnc(Nc3ccc(S(N)(=O)=O)cc3)c3ccccc23)cc1S(=O)(=O)N1CCCCC1	Tau fibril FP inconclusive (no result: VP16 counter, RORg inh)
CCCCN1C(=O)C(O)(c2c(C)[nH]c3ccccc23)c2ccccc21 (centres undefined)	none (no result: VP16 counter, RORg inh)
Cc1cc(C)nc(/N=C(\NC(=O)C(C)(C)C)Nc2ccccc2)n1	none
Cc1ccccc1NC(=O)CSC(N)=O	VP16 counter inconclusive, Tau ThT inhib 25.1µM, Tau fibril FP inconclusive
COc1c(Br)cc(Br)cc1/C=N/n1c(C)nnc1C	none
CSCCC(NS(=O)(=O)c1c(Cl)cccc1Cl)C(=O)O (centres undefined)	none
O=C(Cc1cccc2ccccc12)N/N=C/C=C/c1cccc([N+](=O)[O-])c1	VP16 counter inconclusive, RORg inh 13µM, Tau fluor counter inconclusive, Tau ThT inhib inconclusive
C=CCN(CC=C)c1ccc(N2C(=O)C3CCCCC3C2=O)cc1[N+](=O)[O-] (centres undefined)	VP16 counter 22µM, Tau ThT inhib inconclusive
OCC#Cc1ncc(C(F)(F)F)cc1Cl	VP16 counter 13µM, RORg inh inconclusive
C=CCc1c(C)nc(SC)nc1Nc1ccc(C)cc1	RORg inh 10µM
Cc1cc(O)ccc1Nc1nc2ccccc2nc1Nc1ccc(O)cc1C	Tau fluor counter 13µM[quencher], Tau ThT inhib 14µM, Tau fibril FP inconclusive
COc1ccc2oc(=Nc3ccccc3)c(-c3nc4ccccc4[nH]3)cc2c1	VP16 counter inconclusive, RORg inh 10µM, Tau ThT inhib inconclusive, Tau fibril FP inconclusive
Cc1ccccc1NC(=O)CSCC(=O)Nc1ccccc1C	none
CCC(C)CCCCC(=O)NC(CCN)C(=O)NC(C(=O)NC(CCN)C(=O)NC1CCNC(=O)C(C(C)O)NC(=O)C(CCN)NC(=O)C(CCN)NC(=O)C(CC(C)C)NC(=O)C(Cc2ccccc2)NC(=O)C(CCN)NC1=O)C(C)O (centres undefined)	none
C/C(=N\NC(=O)Cn1c(-c2ccccn2)nc2ccccc21)c1ccccc1	none
O=C(N/N=C/c1cc([N+](=O)[O-])ccc1O)C12CC3CC(CC(C3)C1)C2	VP16 counter 0.71µM, RORg inh inconclusive
COC(=O)[C@@]1(Cc2ccccc2)[C@H]2c3cc(C(=O)N4CCCC4)n(Cc4ccc(O)c(OC)c4)c3C[C@H]2CN1C(=O)c1ccccc1	Tau ThT inhib inconclusive
C/C(=N\Nc1nc(-c2ccccn2)nc2ccccc12)c1ccc(F)cc1	VP16 counter 1.12µM, RORg inh 0.126µM
O=C(Cn1ncc(Cl)c(Cl)c1=O)N1CCN(S(=O)(=O)c2ccc3ccccc3c2)CC1	VP16 counter inconclusive, RORg inh 13µM, Tau ThT inhib inconclusive
Cc1ccc(NC(=O)COc2ccc(-c3nn(C)c(=O)c4ccccc34)cc2)cc1	none (no result: VP16 counter, RORg inh)
Cc1ccc2nc(C)cc(SCC(=O)N/N=C/c3ccco3)c2c1	none (no result: Tau fluor counter, Tau ThT inhib, Tau fibril FP)
